Source: PubChem BioAssay
IL-1B inflam inh – inhibitors of inflammasome signaling (IL-1 beta secretion) | THP-1 LPS/ATP IL-1B secretion, AlphaLISA, 16 h; hits give low values | activity change, % at 57.5 µM | 360,000 compounds, 4.7% hits | AID 743279; in the data active = activity change below about -50%; inconclusive = mostly about -30% to -49%; also: % is scaled to controls: 0 for no effect and ±100 for the full control effect
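Secreted IL-1B measured by AlphaLISA bead assay after 16 h compound exposure of THP-1 cells; compounds (final up to 57.5 uM) added 1 h before LPS (250 ng/mL) and ATP (1.25 mM) stimulation; lower signal means less secretion.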
DRD3 agonist – D3 dopamine receptor (human) agonism; P35462; D3R DiscoveRx beta-arrestin cells, luminescence, 90 min; max activation, %; 410,000 compounds, 0.58% hits; in the data active = max activation above about 30%; also: 0% is about no effect
Target sequence (P35462 whole entry, looked up): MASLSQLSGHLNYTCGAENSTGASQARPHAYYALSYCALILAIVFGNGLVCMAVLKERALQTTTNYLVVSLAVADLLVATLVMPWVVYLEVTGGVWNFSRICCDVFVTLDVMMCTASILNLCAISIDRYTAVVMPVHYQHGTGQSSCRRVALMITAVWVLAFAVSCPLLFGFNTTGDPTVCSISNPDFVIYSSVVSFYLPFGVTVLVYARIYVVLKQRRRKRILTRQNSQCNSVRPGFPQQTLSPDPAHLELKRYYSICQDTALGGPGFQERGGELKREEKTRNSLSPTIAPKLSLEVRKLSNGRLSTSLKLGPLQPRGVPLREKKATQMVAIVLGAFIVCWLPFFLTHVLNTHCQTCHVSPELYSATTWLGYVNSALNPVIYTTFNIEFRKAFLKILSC
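Cells at 1500/well, incubated overnight, then treated with pinned compounds (dopamine as control) for 90 min at 37 degrees C. DiscoveRx reagent added for 30 - 60 minutes at room temperature; luminescence read.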
ClpP mod – qHTS Assay for Activators of ClpP. ATP-dependent Clp protease proteolytic subunit (Bacillus subtilis (strain 168)), P80244. purified B. subtilis ClpP, FRET peptide cleavage, 20 min. Potency, µM (highest dose often 57.5 µM), without a hit: at the top dose activity change, negative = active. 340,000 compounds, 1.9% hits. AID 651965, 2013; active = well fitted falling curve with a large enough effect; inconclusive = small, poorly fitted or top-dose-only effect; inactive = no such curve, though single readings can be large or run the other way; also: potency is read from the fitted curve at half-maximal effect; the source files actives as falling curves though it sought activators and does not explain the sign; nearly all actives have a fitted effect of over 65% in size
Target sequence (P80244 whole entry, looked up): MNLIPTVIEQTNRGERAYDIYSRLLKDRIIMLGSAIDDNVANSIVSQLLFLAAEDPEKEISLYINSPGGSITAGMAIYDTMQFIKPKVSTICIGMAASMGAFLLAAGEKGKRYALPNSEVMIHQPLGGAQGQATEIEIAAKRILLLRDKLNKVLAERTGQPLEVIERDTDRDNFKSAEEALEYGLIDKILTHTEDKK
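Purified B. subtilis ClpP, 10 microg/mL final in Tris/HCl pH8 with KCl, BSA, glycerol and Tween-20, cleaved an Abz/nitrotyrosine-quenched decapeptide. Fluorescence (ex 320, em 430) was read at 0 and 20 min at room temperature. Delta was normalized to 5.8 microM ADEP and DMSO/no-enzyme controls.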
DRD3 antagonist – D3 dopamine receptor (human) antagonism | AID 652054 | P35462 | 360,000 compounds, 2.5% hits | D3R cells, DiscoveRx beta-arrestin luminescence, antagonist mode; hits give low values | max response, negative = inhibition, %; in the data active = max response below about -50%; inconclusive = no clear call, values can overlap the other calls; also: % is scaled to controls: 0 for no effect and ±100 for the full control effect
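Cells plated overnight at 1500 cells/well, then exposed to library compounds with dopamine controls for 90 minutes at 37 degrees C. DiscoveRx reagent added for 30–60 minutes at room temperature; luminescence read, quantitative HTS format.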
DT40 TDP1 no CPT – qHTS for Inhibitors of human tyrosyl-DNA phosphodiesterase 1 (TDP1): qHTS in cells in absence of CPT | DT40 Tdp1-/- hTDP1 cells, no CPT, ATP luminescence, 48 h | Potency, µM (series often up to 46.2 µM), without a hit: at the highest dose activity change, negative = growth inhibition, actives largely listed as inhibitors | 420,000 compounds, 15% hits; also: potency is read from the fitted curve at half-maximal effect; % is scaled to controls: 0 for no effect and ±100 for the full control effect; nearly all actives have a fitted effect of over 55% in size
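Luminescent ATP content (CellTiter-Glo) served as the growth readout. Knockout chicken DT40 cells expressing human TDP1 were exposed to compounds without camptothecin for a minimum 48 hr at 37 °C.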
TDP1 cell CPT – growth inhibition of DT40 Tdp1-/-;hTDP1 cells with camptothecin (screen for TDP1 inhibitors) | chicken DT40 Tdp1-/-;hTDP1 cells + 20 nM CPT, ATP luminescence, 48 h | Potency, µM (top dose mostly 46.2 µM), without a hit: at the highest dose activity change, negative = growth inhibition, actives largely listed as inhibitors | 420,000 compounds, 12% hits | AID 686979; also: potency is read from the fitted curve at half-maximal effect; % is scaled to controls: 0 for no effect and ±100 for the full control effect; nearly all actives have a fitted effect of over 55% in size
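Chicken DT40 Tdp1-/- cells stably complemented with human TDP1 were seeded at 400 cells/well in medium containing 20 nM camptothecin, exposed to pin-transferred compounds, and grown at 37 °C for at least 48 hr. Viability was read as ATP luminescence.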
* marks the source's active call; other numbers are inactive results; i = inactive; ? = inconclusive; . = no result shown. Compounds with a hit are over-represented: about 21% of the library has one in this group of screens. Unless noted, calls follow the shape of the dose curve; as a rule, active = well fitted inhibition curve with a large enough effect; inconclusive = small, poorly fitted or top-dose-only effect; inactive = flat fitted curve, though single readings scatter.

SMILES	IL-1B inflam inh	DRD3 agonist	ClpP mod	DRD3 antagonist	DT40 TDP1 no CPT	TDP1 cell CPT
CCn1c(N2CCN(Cc3ccc([N+](=O)[O-])cc3)CC2)nc2ccccc21	-18	-3	0%	-14	21µM*	?
O=C(c1cnn2c(C(F)(F)F)cc(-c3cccs3)nc12)N1CCN(C(c2ccccc2)c2ccccc2)CC1	-29	4	-9%	-3	13µM*	9.2µM*
CCOC(=O)C1CCN(C(=O)COC(=O)C2CCN(S(=O)(=O)c3ccc(C)c(C)c3)CC2)CC1	8	5	0%	16	-2%	4%
CCc1c(C)sc2c1CCN(C(=O)Nc1cc(C)ccc1C)C2c1ccc(OC)cc1 (stereo not drawn)	.	5	-1%	.	26µM*	?
Cc1ccc(CCNC(=O)c2cc(-c3ccccc3)n[nH]2)cc1	.	4	-2%	.	?	?
CC(=O)c1ccc(OCCCC(=O)Nc2ccc(Cl)c(S(=O)(=O)N3CCOCC3)c2)cc1	29	2	0%	19	21µM*	16µM*
Cc1nc2cnc(Oc3cccc(Cl)c3)nc2n(CCC#N)c1=O	.	.	.	.	?	1%
COC(=O)C1=NN(N=O)C2(CC(=O)N(c3cc(C)cc(C)c3)C2=O)C1 (stereo not drawn)	?	-2	-5%	?	6%	?
Cc1cccc(C)c1NC(=O)CSc1nnc(C)n1CC1CCCO1 (stereo not drawn)	-21	-25	.	-21	?	?
COc1ccc2c(c1)c1c(c(=O)n(-c3ccccc3C)c(=O)n1C)n2C	.	-8	4%	.	-18%	-29%
CCc1ccccc1NC(=O)Cn1nc(-c2cc(C)ccc2C)c2c(c1=O)CCCC2	.	3	1%	.	15µM*	?
O=C(Nc1ccc(Cl)c(Cl)c1)Nc1nc(-c2ccccc2)cs1	-18	14	-2%	28	13µM*	12µM*
CC(C)NC(=O)N1CCCC2(CCN(C(=O)c3cccc(F)c3)CC2)C1	.	.	.	.	0%	9%
CCOc1ccc(NC(=O)CN(C)C(=O)c2ccc3nc(CC)c(CC)nc3c2)cc1OCC	-5	5	1%	18	-19%	2%
O=C1C(=O)N(c2ccc(O)cc2)C(c2ccccc2[N+](=O)[O-])/C1=C(\O)c1ccccc1 (stereo not drawn)	40	4	.	-29	8%	-1%
CC(C)COC(=O)N(C)C[C@H]1OCc2cnnn2CCCC(=O)N([C@@H](C)CO)C[C@H]1C	27	8	3%	22	-5%	-6%
COCCNC(=O)C1(C)CCCN(C(=O)c2ccccc2C(F)(F)F)C1 (stereo not drawn)	26	4	0%	10	1%	-19%
CO[C@H]1C[C@@H]2CC[C@@H](C)[C@@](O)(O2)C(=O)C(=O)N2CCCC[C@H]2C(=O)O[C@H](C(C)C[C@H]2CC[C@@H](O)[C@H](OC)C2)CC(=O)[C@H](C)/C=C(\C)[C@@H](O)[C@@H](OC)C(=O)[C@H](C)C[C@H](C)/C=C/C=C/C=C/1C (stereo partly drawn)	.	.	.	.	?	0.0079µM*
Nc1nonc1C(=O)NCCNS(=O)(=O)c1ccc(F)cc1	7	2	-1%	5	1%	1%
CC(NC(=O)c1cc(=O)[nH]c2ccccc12)c1ccccc1 (stereo not drawn)	14	2	.	-8	-92%	?
Cc1onc(-c2ccccc2)c1C(=O)NC(=S)NNC(=O)c1ccco1	94	20	.	15	16µM*	?
COc1cccc(NC(=O)CN(C)C(=O)c2cc(-c3ccc(F)cc3)nc3ccccc23)c1	-62*	8	?	17	?	?
CCN(Cc1ccccc1)C(=O)Cn1c(=O)n(-c2ccc(Cl)cc2)c(=O)c2c(C)c(C)sc21	.	-15	1%	.	18µM*	3.7µM*
Cc1cccc(CN2C(=O)c3ccccc3Sc3ccc(C(=O)NCc4ccco4)cc32)c1	.	-5	-1%	.	?	?
COc1ccc(CCCC(=O)N/N=C/c2cccc(OC)c2O)cc1C	73	1	-1%	14	1.6µM*	1.8µM*
SMILES	IL-1B inflam inh	DRD3 agonist	ClpP mod	DRD3 antagonist	DT40 TDP1 no CPT	TDP1 cell CPT
CCOC(=O)[C@]12CCCC=C1N(Cc1cccc3ccccc13)C(=O)[C@H](CC(=O)NCc1ccccc1)C2	-27	6	0%	-4	23µM*	?
C=CCn1c(SCC(=O)N2CCOCC2)nnc1C(C)NC(=O)c1ccccc1 (stereo not drawn)	i	-4	-1%	3	-9%	1%
COc1ccc(S(=O)(=O)N2CCOCC2)cc1C(=O)N(C)CCOc1ccc(Cl)cc1	3	1	2%	-1	16µM*	?
COc1ccc(C(C)(NC(C)=O)c2nc(-c3cccc(C(F)(F)F)c3)cs2)cc1 (stereo not drawn)	-10	11	1%	4	?	?
CCn1c(=O)c2sccc2n2c(CCCC(=O)N3CCN(c4cccc(Cl)c4)CC3)nnc12	.	6	0%	.	16µM*	18µM*
COc1cccc(OC)c1C(=O)Nc1ccccc1N1CCCCC1	-51*	-12	-2%	-21	?	?
CCOC(=O)N1CCN(CC(O)COC2CC(C)CC(C)(C)C2)CC1 (stereo not drawn)	-17	-16	-1%	7	?	?
O=C1c2ccccc2C(=O)C1c1ccnc2ccccc12	9	-3	1%	-16	13µM*	5.8µM*
CSc1ncccc1C(=O)OCC(=O)c1cc(C)n(C)c1C	-9	4	33%	?	-30%	-21%
Cc1ccc(C)c(NC(=O)CSc2nc3nccnc3c(=O)n2CCc2c[nH]c3ccccc23)c1	.	4	0%	.	12µM*	12µM*
COc1ccccc1OCCn1c(CO)nc2ccccc21	-10	2	0%	0	?	-27%
O=C(CCCc1ccccc1)NC1CC(=O)N(c2ccc(Cl)cc2)C1 (stereo not drawn)	.	-17	4%	.	?	?
O=c1c(Cl)c(O)c2cccc3c4ccccc4n1c23	19	-3	14µM*	0	-2%	-12%
CCOC(=O)c1ccc(NC(=O)C2CC(O)CN2S(=O)(=O)c2ccc(C)cc2)cc1 (stereo not drawn)	12	-18	-2%	-54*	?	-25%
